Source: PubChem
In the library only some 2.4% were active in any assay of this set; here they are far more common.
Pol kappa inh-1: inhibitors of human DNA polymerase kappa. Potency, µM (series often up to 107 µM), actives largely listed as inhibitors. 400,000 tested, 0.53% active. Q9UBT6. AID 588579. purified Pol kappa, fluorescent DNA synthesis assay, 10 min
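Enzyme at 10 nM met test compounds for 15 min at room temperature. Substrate addition (50 nM final) began the reaction, which was monitored by fluorescence at 0 and 10 min.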
WRN helicase inh: WRN helicase (human) inhibition. Potency, µM (series often up to 114 µM), actives largely listed as inhibitors. AID 651768. WRN helicase unwinding, fluorescent forked duplex, kinetic. Q14191. 360,000 tested, 0.46% active; also: nearly all actives have a fitted effect of over 55% in size
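Fluorescence dequenching readout, ex 525 nm/em 598 nm, kinetic mode: forked duplex DNA (100 nM final) with adjacent fluorophore and quencher unwound by WRN (20 nM final) with 2 mM ATP. Compound preincubation 15 min, room temperature.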
Pol eta inh-1: DNA polymerase eta (human) inhibition; Potency, µM (top dose mostly 114 µM), most hits filed as inhibitors; recombinant Pol eta, fluorescent DNA replication assay; Q9Y253; 390,000 tested, 1.2% active; AID 588591
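Pol eta (10 nM) was preincubated with compounds for 15 min at room temperature, after which fluorescent replication substrate (50 nM final) was added to start the reaction. Fluorescence was read kinetically at 0 and 10 min.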
FEN1 inh-1: blocks human flap endonuclease 1; Potency, µM (series often up to 114 µM), actives largely listed as inhibitors; P39748; 390,000 tested, 0.35% active; Recombinant FEN1 flap cleavage, fluorescence, 15 min; also: nearly all actives have a fitted effect of over 65% in size
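Compounds are tested as a concentration series against 10 nM FEN1; after a 15 min room-temperature preincubation, 50 nM substrate starts cleavage, with plate reads at 0 and 15 min. Normalized responses are fitted by a Hill equation.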
POLI inh: DNA polymerase iota (human) inhibition | 390,000 tested, 1% active | Pol iota fluorescent replication assay, 10 min | AID 588590 | Q9UNA4 | Potency, µM (doses to about 115 µM), hits mostly inhibitors
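Fluorescent replication assay read twice, at 0 min and 10 min after adding 50 nM (final) substrate. Enzyme (10 nM) and compounds were first incubated 15 min at room temperature; enzyme-free buffer wells were negative controls.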
Pol beta inh: inhibitors of human DNA polymerase beta. P06746. Pol beta primer extension/strand displacement, fluorescence kinetic. Potency, µM (highest dose often 114 µM), most hits filed as inhibitors. 340,000 tested, 1.3% active
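10 nM enzyme + cpd, 15 min RT; start with substrate 50 nM final; read 0 min and after 10 min RT. Corrected, normalized data; 4-parameter Hill curve fit.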
PGK validate: validation of Trypanosoma brucei phosphoglycerate kinase inhibitors | shares compounds with Pol kappa inh-1 | Potency, µM (doses to about 57.5 µM), usual class: inhibitors | AID 686980 | 500 tested, 79% active | TbPGK coupled GAPDH assay, Kinase-Glo luminescence; also: nearly all actives have a fitted effect of over 65% in size
Target sequence (P07378 whole entry, looked up): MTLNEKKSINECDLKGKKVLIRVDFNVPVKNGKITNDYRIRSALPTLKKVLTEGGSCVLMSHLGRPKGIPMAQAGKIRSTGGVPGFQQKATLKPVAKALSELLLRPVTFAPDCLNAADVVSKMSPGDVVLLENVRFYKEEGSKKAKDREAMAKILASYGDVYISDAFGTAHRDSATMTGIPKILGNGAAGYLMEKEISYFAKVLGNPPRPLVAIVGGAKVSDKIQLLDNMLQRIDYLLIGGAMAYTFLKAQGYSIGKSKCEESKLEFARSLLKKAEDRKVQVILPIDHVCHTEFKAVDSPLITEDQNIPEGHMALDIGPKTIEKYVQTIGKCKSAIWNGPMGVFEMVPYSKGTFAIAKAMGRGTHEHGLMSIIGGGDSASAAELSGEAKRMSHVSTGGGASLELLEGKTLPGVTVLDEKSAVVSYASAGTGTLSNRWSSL
POLI cherry-pick: Inhibitors of human DNA polymerase iota, confirmation; shares compounds with Pol kappa inh-1; Pol iota primer extension, TAMRA/BHQ fluorescence; Potency, µM, usual class: inhibitors; 1,500 tested, 77% active; AID 720496
Pol kappa inh-2: confirmation of human DNA polymerase kappa inhibitors; shares compounds with Pol eta inh-1; purified Pol-kappa, fluorescent strand-displacement substrate; Potency, µM, hits mostly inhibitors; 920 tested, 76% active
Pol eta inh-2: confirmation of human DNA polymerase eta inhibitors. shares compounds with Pol eta inh-1. Pol eta primer extension, TAMRA/BHQ fluorescence, 10 min. Potency, µM, hits mostly inhibitors. 2,600 tested, 64% active. AID 720502
FEN1 inh-2: FEN1 inhibition, cherry-pick retest. Potency, µM, hits mostly inhibitors. 880 tested, 79% active. FEN1 flap cleavage, TAMRA/BHQ2 fluorogenic DNA substrate. shares compounds with FEN1 inh-1. AID 720498; also: nearly all actives have a fitted effect of over 60% in size
Hits are given with their value; n = inactive; u = inconclusive; x = no result shown; [ ] = another dose, or the depositor's remark. Calls follow the shape of the dose curve; as a rule, active = well fitted curve in the direction sought with a large enough effect; inconclusive = small, poorly fitted or top-dose-only effect, or another doubt; inactive = no such curve, though single readings can be large; an effect the other way counts as inactive or inconclusive.

SMILES	Pol kappa inh-1	WRN helicase inh	Pol eta inh-1	FEN1 inh-1	POLI inh	Pol beta inh	POLI cherry-pick	Pol eta inh-2	FEN1 inh-2	others
O=C1c2ccc3c4c(ccc(c24)C(=O)N1NC(=O)C(F)(F)F)CC3	18µM	u	79µM	56µM	22µM	n	42	17	60
COc1cc2c(C#N)c(N3CCN(C)CC3)nc(N)c2c(N)n1	x	x	x	x	x	n	x	x	x
Cc1ccc(NC(=O)CN2C(=O)S/C(=C\c3cc(Cl)c(OCC(=O)O)c(Cl)c3)C2=O)cc1	n	n[11.6 µM]	25µM	45µM	u	40µM	42	48	76	PGK validate=5.8µM
Cc1ccc(S(=O)(=O)N(C)c2ccccc2C(=O)Nc2ccc(F)cc2F)cc1	n	n	n	n	n	n	x	x	x
O=C(CN1C(=O)/C(=C/c2ccco2)SC1=S)Nc1ccc(C(=O)O)c(O)c1	n	35µM	3.5µM	n	n	11µM	15	6.7	27	PGK validate=33µM
Cc1nc2ccccc2c(=O)n1/N=C/c1ccc(O)c(O)c1O	u	3µM	2.8µM	u	u	1.6µM	1.7	2.7	11
O=C(NCc1ccccc1C(F)(F)F)c1cccc2c1C(=O)c1ccc(N3CCC(N4CCCCC4)CC3)cc1S2(=O)=O	x	n	u	x	x	x	u	60	76
CC1=C(C#N)c2nc(N)c(C#N)c(C)c2/C1=C\c1ccc(-c2ccccc2C(=O)O)o1	22µM	25µM	7.9µM	40µM	u	10µM	42	27	48
O=c1ccc2c(-c3ccccc3)c3ccc(O)cc3oc-2c1	u	16µM	40µM	45µM	32µM	7.9µM	34	11	34	Pol kappa inh-2=3
O=c1nc2c(O)cccn2c2c1c(=O)[nH]c1ccccc12	u	u	u	56µM	u	u	42	x	34
Nc1cc(S(=O)(=O)O)cc([N+](=O)[O-])c1O	28µM	u	4.5µM	u	7.9µM	n	8.4	5.4	u	PGK validate=2.9µM
NC(=S)NN=Cc1ccc(-c2ccc(S(=O)(=O)Nc3ncccn3)cc2)o1	20µM	25µM	3.2µM	79µM	u	x	u	9.5	24	Pol kappa inh-2=u
Nc1ccc2c(c1Cl)C(=O)c1ccc(N)c(Cl)c1C2=O	u	n[11.6 µM]	8.9µM	u	u	2µM	17	43	u
Cc1cccc(NC(=O)c2nc[nH]c2C(=O)N[C@@H](C)C(=O)OCc2ccccc2)c1	n	n	u	n	u	n	x	x	x
N#Cc1c(SCC(=O)Nc2nc3ccc(Br)cc3s2)sc2c(O)cc(=O)[nH]c12	32µM	u	11µM	28µM	6.3µM	35µM	67	15	u	Pol kappa inh-2=8.4
Cc1cc(C(=O)NNC(=O)Nc2ccccc2)no1	n	n	n	n	n	n	x	x	x
CCC1CCCCN1CCCNC(=O)CCCOc1cc(=O)n(C)c2ccccc12 (centres undefined)	n	u	n	n	n	n	x	x	x
O=C1c2ccccc2C(=O)c2c1ccc(O)c2O	u	u	u	7.9µM	n	x	u	76	7.6	PGK validate=u
O=C(Nc1ccc(Oc2cccc(C(F)(F)F)c2)nc1)c1ccco1	n	n	n	n	n	n	x	x	x
COc1cc2c(cc1OC)C(C)N(C(=O)Nc1ccccc1)CC2 (centres undefined)	n	n	n	n	n	u	x	x	x
CN(C)CCCNC(=O)c1ccc(-c2cc(O)c3ncccc3c2)cc1	n	x	n	50µM	n	x	47	u	u
O=C(NCc1nc2ccccc2[nH]1)c1ccc(S(=O)(=O)N2CCOCC2)cc1	n	n	n	n	n	n	x	x	x	PGK validate=n
COc1ccc(C(C)(O)c2nc(-c3ccncc3)cs2)cc1 (centres undefined)	x	n	x	x	x	x	x	x	x
COc1ccc2oc(C)c(C(=O)c3ccc(C)cc3)c2c1	n	n	n	n	n	n	x	x	x
Cc1ccc(S(=O)(=O)n2nc(C)c(Br)c2C)c(C)c1C	n	n	n	n	n	n	x	x	x
SMILES	Pol kappa inh-1	WRN helicase inh	Pol eta inh-1	FEN1 inh-1	POLI inh	Pol beta inh	POLI cherry-pick	Pol eta inh-2	FEN1 inh-2	others
COc1cccc(NS(=O)(=O)c2ccc3c(c2)C2C=CCC2C(c2ccc(C(=O)O)cc2)N3)c1 (centres undefined)	16µM	45µM	3.2µM	35µM	20µM	u	38	27	30
O=C(N/N=C/c1cc(Cl)c(O)c(Cl)c1)c1cc2c(ccc3ccccc32)o1	u	u	22µM	50µM	u	28µM	u	43	u	Pol kappa inh-2=75
N=C1/C(=C\c2ccc(-c3ccc(C(=O)O)cc3)o2)C(=O)N=C2SC=C(c3ccccc3)N12	50µM	n[11.6 µM]	3.5µM	50µM	u	u	38	27	u
COc1ccc(C(=O)Nc2nc(N)n(-c3ccccc3)n2)cc1	n	n	n	n	n	n	x	x	x
NC(N)=Nc1nc(-c2ccccc2)c2ccccc2n1	n	n	n	u	n	n	x	x	u
O=C1c2ccccc2-c2onc3ccc(N4CCCC4)c1c23	n	22µM	u	22µM	35µM	79µM	60	u	38	Pol kappa inh-2=u
O=C(OCC(=O)N1CCOCC1)c1ccc2c(c1)OCCO2	n	n	n	n	n	n	x	x	x
COc1cc(NC(=O)c2cc3c(C)nc4ccccc4c3o2)cc(OC)c1OC	n	u	u	u	n	u	x	x	u
COc1ccc(C)cc1NC(=O)Cn1c(=O)cc(C)c2c(C)nn(C)c21	n	x	x	n	n	n	x	x	x
CCCCN(C)C1=CC2=CC(=C(C#N)C#N)CCC2CC1 (centres undefined)	n	u	u	22µM	u	n	75	76	76	Pol kappa inh-2=u
O=C(NCC(=O)N1CCN(Cc2c(F)cccc2Cl)CC1)c1cccc(Cl)c1	n	n	n	n	n	x	x	x	x
COc1ccc(S(=O)(=O)Nc2cc(SCC(=O)O)c(O)c3ccccc23)cc1	n	79µM	7.9µM	u	4µM	u	u	u	67
CC(=O)Nc1sc2c(c1-c1nc3ccccc3s1)CNC2	x	x	x	x	x	x	x	u	x
Cc1nnc(NC(=O)c2sc3nc(-c4cccs4)cc(C(F)(F)F)c3c2N)s1	u	n	6.3µM	u	28µM	35µM	42	67	u
CCN1C(N(C)CCc2cccs2)=N[C@@H](c2ccccc2)C(C(=O)OC)=C1C	n	n	n	n	u	n	x	x	x
